In the supplement of paper PMC10849652:
The full data set covers some 7,900 targets. This sample favours those with a hit. About 0.6% of all pairs of compound and target were hits. A number with no mark means an inactive call.

Legend:
Test in all cases: log2 fold change, soluble protein after heating vs DMSO (PISA); higher = thermal stabilisation; K562 cells, 10 uM, 30 min; active = over 0.2 and 3.5 SD of the protein, either way, in both replicates (recomputed)
erlotinib = compound: C#Cc1cccc(Nc2ncnc3cc(OCCOC)c(OCCOC)cc23)c1 [erlotinib]
Method in brief: (§1)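 Soluble protein was quantified by TMTpro 16plex LC-MS/MS after channel sums were equalised. It was obtained as the supernatant after 21,000xg for 90 min from pooled aliquots of K562 cells (2×10^6 cells/mL, 10 μM compound, 30 min) heated for 3 min across 48°C-58°C and extracted in PBS with 0.5% NP-40 at 4°C. Thermal stability values are relative to control samples and come from duplicates. They are given as log2 fold changes.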

[1] = compound: C/C(=N\NC(=O)C1=CC(=CC=C1)S(=O)(=O)N2CCOCC2)/C3=C(C=CC(=C3)Cl)O
Method in brief: as §1

[2] = compound: C1=CC(=C(C=C1Cl)C2=NC3=NC=CN=C3C(=N2)NC4=CC=NC=C4)F
Method in brief: as §1

[3] = compound: C1=CC(=CC=C1C2=NC3=C(N2)C=C(C=C3)C(=O)N)OC4=CC=C(C=C4)Cl
Method in brief: as §1

[4] = compound: C1=CC2=C(C=CC(=C2)/C=C\3/C(=O)NC(=NCC4=CC=CS4)S3)N=C1
Method in brief: as §1

[5] = compound: C1=CC2=NC=CN=C2C=C1/C=C/3\C(=O)NC(=O)S3
Method in brief: as §1

[6] = compound: C1=CC=C(C=C1)C2=NC(=C(N2)C3=CC=NC=C3)C4=CC(=C(C=C4)Cl)O
Method in brief: as §1

[7] = compound: C1=CC=C2C(=C1)C3=NNC4=CC=CC(=C43)C2=O
Method in brief: as §1

[8] = compound: C1CCN(C1)C(=O)NC2=CC=CC(=C2)NC3=NC=C(C(=N3)NCCC4=CN=CN4)Br
Method in brief: as §1

[9] = compound: C1CN(CCC1(CC2=CC=C(C=C2)Cl)N)C3=NC=NC4=C3C=CN4
Method in brief: as §1

UniProt Q8N543, sequence (Q8N543 whole entry, looked up): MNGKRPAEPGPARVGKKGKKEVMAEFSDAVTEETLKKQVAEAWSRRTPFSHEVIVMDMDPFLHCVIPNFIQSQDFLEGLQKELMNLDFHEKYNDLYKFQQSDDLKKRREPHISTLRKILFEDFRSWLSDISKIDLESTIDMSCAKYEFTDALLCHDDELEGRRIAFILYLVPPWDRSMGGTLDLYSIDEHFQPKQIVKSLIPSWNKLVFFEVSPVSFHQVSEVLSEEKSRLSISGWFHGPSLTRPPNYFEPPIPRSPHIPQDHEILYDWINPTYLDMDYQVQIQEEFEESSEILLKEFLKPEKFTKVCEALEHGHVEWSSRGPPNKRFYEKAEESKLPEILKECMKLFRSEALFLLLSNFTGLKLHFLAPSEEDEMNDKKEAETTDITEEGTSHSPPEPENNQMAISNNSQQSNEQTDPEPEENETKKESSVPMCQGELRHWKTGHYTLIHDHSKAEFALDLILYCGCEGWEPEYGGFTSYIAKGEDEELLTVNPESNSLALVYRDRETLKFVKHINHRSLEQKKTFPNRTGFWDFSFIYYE
UniProt Q16656, sequence (Q16656 whole entry, looked up): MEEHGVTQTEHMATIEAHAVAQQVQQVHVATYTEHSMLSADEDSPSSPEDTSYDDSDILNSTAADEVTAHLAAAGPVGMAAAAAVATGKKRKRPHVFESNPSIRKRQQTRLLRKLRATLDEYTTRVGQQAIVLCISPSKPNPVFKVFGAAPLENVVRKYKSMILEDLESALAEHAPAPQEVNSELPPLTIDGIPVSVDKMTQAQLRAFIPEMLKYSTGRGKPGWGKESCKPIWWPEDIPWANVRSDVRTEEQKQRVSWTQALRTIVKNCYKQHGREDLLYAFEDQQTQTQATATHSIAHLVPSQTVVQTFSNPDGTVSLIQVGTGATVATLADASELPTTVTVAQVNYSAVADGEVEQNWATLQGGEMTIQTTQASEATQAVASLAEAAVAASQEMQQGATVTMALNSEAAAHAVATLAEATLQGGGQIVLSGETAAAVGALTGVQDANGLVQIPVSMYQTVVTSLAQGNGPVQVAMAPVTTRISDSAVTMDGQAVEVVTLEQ
UniProt O75251, sequence (O75251 whole entry, looked up): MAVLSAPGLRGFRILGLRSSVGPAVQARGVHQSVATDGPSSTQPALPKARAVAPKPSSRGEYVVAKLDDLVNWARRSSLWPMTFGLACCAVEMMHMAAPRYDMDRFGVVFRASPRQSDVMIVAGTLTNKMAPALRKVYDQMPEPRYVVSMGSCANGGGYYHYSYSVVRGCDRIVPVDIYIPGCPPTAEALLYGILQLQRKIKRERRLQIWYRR
UniProt Q9Y2A7, sequence (Q9Y2A7 whole entry, looked up): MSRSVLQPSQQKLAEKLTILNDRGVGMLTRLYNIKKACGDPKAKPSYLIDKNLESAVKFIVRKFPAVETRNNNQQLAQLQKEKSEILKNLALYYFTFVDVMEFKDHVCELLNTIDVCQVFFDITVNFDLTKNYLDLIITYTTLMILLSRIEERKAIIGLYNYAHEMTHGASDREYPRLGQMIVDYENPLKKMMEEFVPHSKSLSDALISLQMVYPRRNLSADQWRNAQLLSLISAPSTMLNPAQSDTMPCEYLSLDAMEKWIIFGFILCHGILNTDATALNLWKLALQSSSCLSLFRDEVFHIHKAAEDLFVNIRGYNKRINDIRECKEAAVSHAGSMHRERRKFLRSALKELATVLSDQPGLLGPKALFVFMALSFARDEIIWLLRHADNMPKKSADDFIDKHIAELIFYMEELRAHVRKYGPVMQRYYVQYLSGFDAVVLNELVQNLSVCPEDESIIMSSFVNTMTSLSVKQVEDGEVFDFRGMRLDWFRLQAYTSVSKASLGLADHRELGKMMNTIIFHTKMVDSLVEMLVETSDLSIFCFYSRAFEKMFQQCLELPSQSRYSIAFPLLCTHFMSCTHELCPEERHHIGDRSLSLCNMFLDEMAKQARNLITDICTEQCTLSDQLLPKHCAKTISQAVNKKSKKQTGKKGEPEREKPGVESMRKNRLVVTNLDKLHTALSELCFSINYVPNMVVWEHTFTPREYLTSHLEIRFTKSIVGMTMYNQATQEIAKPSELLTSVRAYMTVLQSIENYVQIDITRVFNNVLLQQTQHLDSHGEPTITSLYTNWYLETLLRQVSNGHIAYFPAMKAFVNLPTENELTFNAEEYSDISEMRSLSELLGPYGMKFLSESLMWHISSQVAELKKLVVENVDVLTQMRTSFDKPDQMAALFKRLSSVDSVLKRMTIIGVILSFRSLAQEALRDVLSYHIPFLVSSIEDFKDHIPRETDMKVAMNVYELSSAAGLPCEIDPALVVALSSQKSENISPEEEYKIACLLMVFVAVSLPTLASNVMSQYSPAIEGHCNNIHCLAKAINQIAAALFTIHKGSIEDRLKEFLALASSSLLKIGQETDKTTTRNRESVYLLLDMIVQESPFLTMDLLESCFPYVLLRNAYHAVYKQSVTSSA
UniProt P48645, sequence (P48645 whole entry, looked up): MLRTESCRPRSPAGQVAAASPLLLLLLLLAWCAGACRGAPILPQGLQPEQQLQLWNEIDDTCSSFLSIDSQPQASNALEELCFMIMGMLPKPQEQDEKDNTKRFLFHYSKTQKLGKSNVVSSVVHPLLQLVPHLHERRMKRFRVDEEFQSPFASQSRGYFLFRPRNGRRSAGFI
UniProt Q8WUY8, sequence (Q8WUY8 whole entry, looked up): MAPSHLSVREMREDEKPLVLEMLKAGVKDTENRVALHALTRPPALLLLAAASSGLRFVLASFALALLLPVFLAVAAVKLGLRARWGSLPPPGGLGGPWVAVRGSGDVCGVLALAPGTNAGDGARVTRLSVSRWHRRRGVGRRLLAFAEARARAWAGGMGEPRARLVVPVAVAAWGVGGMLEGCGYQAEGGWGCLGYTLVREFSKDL
UniProt P52948, sequence (P52948 whole entry, looked up): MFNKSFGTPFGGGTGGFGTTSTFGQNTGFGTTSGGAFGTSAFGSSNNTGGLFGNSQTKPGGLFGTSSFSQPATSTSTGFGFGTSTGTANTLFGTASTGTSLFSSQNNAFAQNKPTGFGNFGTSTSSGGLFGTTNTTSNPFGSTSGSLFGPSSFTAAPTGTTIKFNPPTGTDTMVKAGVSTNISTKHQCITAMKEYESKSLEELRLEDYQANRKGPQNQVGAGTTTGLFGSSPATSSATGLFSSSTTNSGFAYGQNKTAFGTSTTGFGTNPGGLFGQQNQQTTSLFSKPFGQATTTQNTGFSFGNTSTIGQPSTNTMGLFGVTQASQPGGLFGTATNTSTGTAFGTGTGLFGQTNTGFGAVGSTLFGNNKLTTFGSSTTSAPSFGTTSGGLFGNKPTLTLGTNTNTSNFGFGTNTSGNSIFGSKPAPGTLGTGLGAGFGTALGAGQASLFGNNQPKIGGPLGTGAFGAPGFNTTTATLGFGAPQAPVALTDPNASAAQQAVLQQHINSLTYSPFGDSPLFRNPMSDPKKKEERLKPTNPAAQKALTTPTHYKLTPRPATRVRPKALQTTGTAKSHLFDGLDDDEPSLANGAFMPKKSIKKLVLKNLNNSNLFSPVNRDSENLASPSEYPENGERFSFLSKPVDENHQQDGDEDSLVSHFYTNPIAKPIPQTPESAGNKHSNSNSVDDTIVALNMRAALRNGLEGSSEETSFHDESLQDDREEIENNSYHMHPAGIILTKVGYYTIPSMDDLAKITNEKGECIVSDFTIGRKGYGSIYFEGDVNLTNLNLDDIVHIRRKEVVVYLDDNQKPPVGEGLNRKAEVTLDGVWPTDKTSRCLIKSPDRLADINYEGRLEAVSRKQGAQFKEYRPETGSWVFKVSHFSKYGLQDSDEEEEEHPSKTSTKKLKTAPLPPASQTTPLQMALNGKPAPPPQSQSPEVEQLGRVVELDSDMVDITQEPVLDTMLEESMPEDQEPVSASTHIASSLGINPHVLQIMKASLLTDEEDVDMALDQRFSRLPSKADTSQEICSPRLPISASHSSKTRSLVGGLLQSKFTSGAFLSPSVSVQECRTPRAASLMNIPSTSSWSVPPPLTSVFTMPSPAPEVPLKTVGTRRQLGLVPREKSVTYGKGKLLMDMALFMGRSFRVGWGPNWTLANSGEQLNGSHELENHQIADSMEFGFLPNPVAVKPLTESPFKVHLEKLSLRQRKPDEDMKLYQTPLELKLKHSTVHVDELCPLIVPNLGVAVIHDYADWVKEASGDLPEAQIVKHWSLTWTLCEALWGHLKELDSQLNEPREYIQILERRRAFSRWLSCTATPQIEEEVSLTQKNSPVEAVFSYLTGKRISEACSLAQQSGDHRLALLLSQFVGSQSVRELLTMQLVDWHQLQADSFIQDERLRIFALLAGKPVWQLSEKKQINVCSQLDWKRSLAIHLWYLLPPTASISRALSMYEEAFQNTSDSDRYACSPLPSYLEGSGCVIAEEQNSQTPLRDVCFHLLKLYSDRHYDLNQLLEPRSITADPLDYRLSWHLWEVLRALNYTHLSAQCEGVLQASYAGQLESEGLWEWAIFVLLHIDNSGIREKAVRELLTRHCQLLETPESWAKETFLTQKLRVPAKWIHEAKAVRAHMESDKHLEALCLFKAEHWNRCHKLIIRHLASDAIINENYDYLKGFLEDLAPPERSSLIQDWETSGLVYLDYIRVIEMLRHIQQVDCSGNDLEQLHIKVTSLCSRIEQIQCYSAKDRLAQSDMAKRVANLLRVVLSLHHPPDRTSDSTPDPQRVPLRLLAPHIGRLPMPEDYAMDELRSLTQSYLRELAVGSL
UniProt P68402, sequence (P68402 whole entry, looked up): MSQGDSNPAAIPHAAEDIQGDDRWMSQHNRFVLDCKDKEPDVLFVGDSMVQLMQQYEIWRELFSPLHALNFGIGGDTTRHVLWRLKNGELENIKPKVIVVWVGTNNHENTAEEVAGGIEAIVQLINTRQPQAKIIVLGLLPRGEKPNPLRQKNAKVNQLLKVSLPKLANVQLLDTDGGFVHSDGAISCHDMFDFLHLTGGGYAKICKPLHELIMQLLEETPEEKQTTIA

For PAFAH1B2 (UniProt P68402), the log2 fold change (erlotinib) was 0.195, the log2 fold change [1] was -0.088 and the log2 fold change [2] was 0.134. It also gave a log2 fold change [3] of -0.016, a log2 fold change [4] of -0.036 and a log2 fold change [5] of -0.034. It also gave a log2 fold change [6] of 0.068, a log2 fold change [7] of 0.027 and a log2 fold change [8] of 0.128. For the same target, the log2 fold change [9] was 0.047.

NUP98 (UniProt P52948) was tested, and the log2 fold change (erlotinib) was 0.063, the log2 fold change [1] was 0.01 and the log2 fold change [2] was -0.085. The log2 fold change [3] was -0.013, the log2 fold change [4] was -0.011 and the log2 fold change [5] was 0.035. It also gave a log2 fold change [6] of -0.015, a log2 fold change [7] of -0.217 and a log2 fold change [8] of -0.06. It also gave a log2 fold change [9] of -0.012.

Work on NCKAP1 isoform 2 (UniProt Q9Y2A7) yielded a log2 fold change (erlotinib) of -0.019, a log2 fold change [1] of 0.096 and a log2 fold change [2] of 0.056. The log2 fold change [3] was 0.02, the log2 fold change [4] was 0.015 and the log2 fold change [5] was 0.02. It also gave a log2 fold change [6] of 0.024, a log2 fold change [7] of -0.003 and a log2 fold change [8] of -0.037. It also gave a log2 fold change [9] of 0.027.

Work on NMT1 (UniProt P30419) yielded a log2 fold change (erlotinib) of -0.002, a log2 fold change [1] of 0.001 and a log2 fold change [2] of 0.039. It also gave a log2 fold change [3] of -0.009, a log2 fold change [4] of -0.01 and a log2 fold change [5] of 0.07. For the same target, the log2 fold change [6] was -0.002, the log2 fold change [7] was 0.05 and the log2 fold change [8] was 0.036. For the same target, the log2 fold change [9] was -0.363 (active).

NA, A0A096LPI6 was tested, and the log2 fold change (erlotinib) was -0.009, the log2 fold change [1] was -0.009 and the log2 fold change [2] was 0.047. It also gave a log2 fold change [3] of 0.02, a log2 fold change [4] of -0.051 and a log2 fold change [5] of 0.04. The log2 fold change [6] was 0.023, the log2 fold change [7] was -0.004 and the log2 fold change [8] was 0.008. It also gave a log2 fold change [9] of 0.035.

Work on OGFOD1 (UniProt Q8N543) yielded a log2 fold change (erlotinib) of 0.043, a log2 fold change [1] of -0.18 and a log2 fold change [2] of 0.02. The log2 fold change [3] was 0.007, the log2 fold change [4] was 0.015 and the log2 fold change [5] was 0.11. The log2 fold change [6] was -0.01, the log2 fold change [7] was 0.014 and the log2 fold change [8] was 0.007. It also gave a log2 fold change [9] of 0.03.

For NA, A0A0B4J2A0, the log2 fold change (erlotinib) was -0.037, the log2 fold change [1] was 0.07 and the log2 fold change [2] was 0.065. For the same target, the log2 fold change [3] was -0.009, the log2 fold change [4] was 0.037 and the log2 fold change [5] was 0.038. The log2 fold change [6] was 0.108, the log2 fold change [7] was 0.026 and the log2 fold change [8] was -0.055. The log2 fold change [9] was -0.007.

MYO19 (UniProt Q96H55) showed a log2 fold change (erlotinib) of 0.032, a log2 fold change [1] of -0.047 and a log2 fold change [2] of -0.103. The log2 fold change [3] was -0.114, the log2 fold change [4] was 0.011 and the log2 fold change [5] was 0.093. The log2 fold change [6] was 0.027 and the log2 fold change [7] was 0.07.

NAT14 (UniProt Q8WUY8) gave a log2 fold change (erlotinib) of -0.016, a log2 fold change [1] of 0.079 and a log2 fold change [2] of -0.002. It also gave a log2 fold change [3] of 0.014, a log2 fold change [4] of 0.057 and a log2 fold change [5] of 0.046. The log2 fold change [6] was 0.135, the log2 fold change [7] was 0.033 and the log2 fold change [8] was 0.002. It also gave a log2 fold change [9] of -0.084.

For NDUFS7 (UniProt O75251), the log2 fold change (erlotinib) was 0.129, the log2 fold change [1] was -0.011 and the log2 fold change [2] was 0.039. For the same target, the log2 fold change [3] was -0.011, the log2 fold change [4] was 0.062 and the log2 fold change [5] was 0.038. It also gave a log2 fold change [6] of -0.052, a log2 fold change [7] of 0.035 and a log2 fold change [8] of 0.045. For the same target, the log2 fold change [9] was 0.011.

For OXR1 (UniProt Q8N573), the log2 fold change (erlotinib) was 0.029, the log2 fold change [1] was 0.067 and the log2 fold change [2] was 0.011. For the same target, the log2 fold change [3] was 0.002, the log2 fold change [4] was 0.023 and the log2 fold change [5] was 0.007. It also gave a log2 fold change [6] of -0.043, a log2 fold change [7] of -0.062 and a log2 fold change [8] of -0.03. For the same target, the log2 fold change [9] was 0.056.

For NPEPPS (UniProt P55786), the log2 fold change (erlotinib) was 0.002, the log2 fold change [1] was 0.058 and the log2 fold change [2] was 0.054. It also gave a log2 fold change [3] of -0.027, a log2 fold change [4] of 0.061 and a log2 fold change [5] of 0.002. The log2 fold change [6] was 0.005, the log2 fold change [7] was 0.035 and the log2 fold change [8] was -0.009. It also gave a log2 fold change [9] of 0.045.

MRPL46 (UniProt Q9H2W6) showed a log2 fold change (erlotinib) of -0.025, a log2 fold change [1] of -0.008 and a log2 fold change [2] of 0. For the same target, the log2 fold change [3] was 0.011, the log2 fold change [4] was -0.054 and the log2 fold change [5] was -0.001. It also gave a log2 fold change [6] of 0.046, a log2 fold change [7] of 0.164 and a log2 fold change [8] of -0.031. The log2 fold change [9] was -0.075.

Work on NRF1 isoform 4 (UniProt Q16656) yielded a log2 fold change (erlotinib) of 0.079, a log2 fold change [1] of 0.012 and a log2 fold change [2] of -0.161. The log2 fold change [3] was -0.028, the log2 fold change [4] was 0.053 and the log2 fold change [5] was -0.001. It also gave a log2 fold change [6] of -0.012, a log2 fold change [7] of -0.116 and a log2 fold change [8] of -0.051. It also gave a log2 fold change [9] of -0.003.

NMU (UniProt P48645) gave a log2 fold change (erlotinib) of -0.003, a log2 fold change [1] of 0.072 and a log2 fold change [2] of -0.02. It also gave a log2 fold change [3] of 0.063, a log2 fold change [4] of -0.123 and a log2 fold change [5] of 0.094. The log2 fold change [6] was -0.129, the log2 fold change [7] was -0.018 and the log2 fold change [8] was 0.025. For the same target, the log2 fold change [9] was 0.133.
